Measurements taken from PubChem BioAssay AID1903 (Southern Research Specialized Biocontainment Screening …, 2009).
Screen size: about 310,000 compounds; about 1,200 (0.39%) were called active. How the calls were made is not given here. Not all results are given here. Measured potencies and affinities stand elsewhere.

Molecular target: Large T antigen (Simian virus 40) (UniProt P03070)
Assay: TAg ATPase/helicase activity blockers – biochemical (AID 1903)
Conditions: SV40 large T antigen ATPase/helicase inhibition assay; at 20 µM; hits give high values

Large T antigen (Simian virus 40), sequence (P03070 whole entry, looked up): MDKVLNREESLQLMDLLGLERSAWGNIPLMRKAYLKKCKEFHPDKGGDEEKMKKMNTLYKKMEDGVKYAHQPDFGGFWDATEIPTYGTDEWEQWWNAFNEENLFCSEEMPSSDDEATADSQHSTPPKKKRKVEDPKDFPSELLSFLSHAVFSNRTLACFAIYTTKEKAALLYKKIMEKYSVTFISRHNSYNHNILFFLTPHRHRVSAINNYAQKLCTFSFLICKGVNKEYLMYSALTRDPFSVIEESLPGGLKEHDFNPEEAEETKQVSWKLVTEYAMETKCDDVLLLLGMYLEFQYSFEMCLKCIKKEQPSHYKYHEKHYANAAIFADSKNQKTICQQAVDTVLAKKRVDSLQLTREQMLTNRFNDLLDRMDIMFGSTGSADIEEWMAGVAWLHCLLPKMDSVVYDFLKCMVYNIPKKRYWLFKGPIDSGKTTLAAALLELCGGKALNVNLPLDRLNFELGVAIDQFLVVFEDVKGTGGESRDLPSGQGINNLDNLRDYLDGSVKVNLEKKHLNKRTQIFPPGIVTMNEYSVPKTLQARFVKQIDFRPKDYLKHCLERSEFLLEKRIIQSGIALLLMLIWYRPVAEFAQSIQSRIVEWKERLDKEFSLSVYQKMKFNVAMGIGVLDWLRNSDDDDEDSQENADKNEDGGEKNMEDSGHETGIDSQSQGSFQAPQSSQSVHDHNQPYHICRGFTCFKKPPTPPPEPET

inhibition, inactive:
Cc1ccc(SCC(=O)Nc2ccc3c(c2)C(=O)N(C)C3=O)cc1 3.52%, CCc1ccc(NC(=O)Cn2ncn3c(cc4ccccc43)c2=O)cc1 8.68%, O=C(CN1CCN(c2ccc(Cl)cc2)CC1)Nc1ccc(F)cc1 5.08%, CC(C)c1ccc(NC(=O)Cn2ncn3c(cc4ccccc43)c2=O)cc1 5.59%, CC(C)(C)NC(=O)CN1CCC(O)(c2ccccc2)CC1 -0.59%, CCN(CC)c1ccc(NC(=O)COC(=O)CCC(=O)c2ccc(F)cc2)cc1 26.6%, CCN(CC)c1ccc(NC(=O)CN2CCN(c3ccc(F)cc3)CC2)cc1 22.8%, CCN1CCN(CC(=O)Nc2ccc(N(C)C)cc2)CC1 15.6%, CCN(c1ccc(NC(=O)COC(=O)CCC(=O)c2ccc(F)cc2)cc1)C(C)C 23.7%, O=C(NCCCN1CCOCC1)c1cccc(NC(=O)c2ccccc2)c1 8.5%, Cc1cc(C)n(Cc2ccc(NC(=O)c3c([N+](=O)[O-])c(C)nn3C)cc2)n1 21.7%, Cn1ccnc1/C(=N\NC(=O)c1ccccc1)c1cccc([N+](=O)[O-])c1 17.9%, Cc1nc2nc(C)c(CCC(=O)O)c(C)n2n1 8.37%, CCCCC(CC)C(=O)Nc1ccc(C)c(O)c1 (stereo unspecified) 1.23%, CCOc1ccc(S(=O)(=O)n2cnc3ccccc32)cc1 12.2%, CCCc1cc2c(=O)n(NC(=O)c3nn(C)cc3[N+](=O)[O-])c(C)nc2s1 15.2%, CCCCOP(=O)(c1ccc(N(C)C)cc1)C(O)c1cccnc1 (stereo unspecified) 7.96%, Cc1ccc(C(=O)NCc2ccncc2)cc1S(=O)(=O)Nc1cccc(C)c1C 2.57%, COc1ccc(NC(=O)COC(=O)Cn2nnc3ccccc32)cc1 12.6%, O=C(COC(=O)Cn1nnc2ccccc21)Nc1ccccc1Br 7.03%, O=C(NC1CCCC1)C1CCCN(S(=O)(=O)c2cnc[nH]2)C1 (stereo unspecified) 5.21%, CCOC(=O)c1ccc(NC2c3ccccc3C(=O)N2c2ccccn2)cc1 (stereo unspecified) 0.465%, Cc1ccccc1NC(=O)CC1SC(=O)N(c2ccccc2)C1=O (stereo unspecified) 14%, O=C(CC1SC(=O)N(c2ccccc2)C1=O)Nc1ccccc1 (stereo unspecified) 38.4%, CO/N=C/C(=N\Nc1cc(OC)cc(OC)c1)C(=O)c1ccccc1 9.31%, CCc1ccc(CNc2ccc3c(c2)ncn3C)cc1 22.1%, Cc1ccc(CNc2ccc3c(c2)ncn3C(C)(C)C)cc1 21.9%, CN(C)c1ccc(CNc2ccc3c(c2)ncn3C(C)(C)C)cc1 37.9%, CCn1cnc2cc(NCc3ccc(C)cc3)ccc21 35.2%, CCN(CC)c1ccc(CNc2ccc3c(c2)ncn3CC)cc1 32.3%, CCc1ccc(CNc2ccc3c(c2)ncn3CC)cc1 24.4%
